Source: PubChem (The Scripps Research Institute Molecular Screening Center)
HTR5A ag ctr = activates human HTR5A in OPRM1-OPRD1 agonist counter-screen; P47898; HTR5A agonist assay, luminescence, cell-based; activation, % at 9.3 µM; actives 0.61% (n = 340,000); in the data active means activation mostly above about 9.5%, no sharp cut-off; inactive means mostly below about 7.6%;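 further: 0% = cells with vehicle only and 100% = reference agonist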
MOR-DOR ag = agonists of human mu-delta opioid receptor heterodimerization; P35372+P41143; cells, OPRM1-OPRD1 heterodimerization, luminescence; activation, % at 9.3 µM; actives 0.3% (n = 340,000); AID 504326;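 further: 0% = vehicle-treated cells and 100% = reference agonist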
MOR-DOR inv ag = inverse agonists of human mu-delta opioid receptor heterodimerization; P35372+P41143; cell-based MOR-DOR heterodimer luminescence, inverse agonism; inhibition, % at 9.3 µM; actives 0.21% (n = 340,000); AID 504357; in the data active means inhibition above about 22%, passing the limit was not always enough;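 further: 0% = cells with DMSO and 100% = wells without cells with DMSO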
HTR5A inv ctr = HTR5A inverse agonism, opioid heterodimer counter-screen | HTR5A cell line, luminescence | actives 0.083% (n = 340,000) | AID 504634 | inhibition, % at 9.3 µM; in the data active means inhibition mostly above about 23%, no sharp cut-off; inactive means mostly below about 18%;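 further: 0% = cells with DMSO and 100% = no-cell wells with DMSO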
MOR-DOR ag conf = confirmation of human OPRM1-OPRD1 heterodimerization agonists; AID 504904; activation, % at 9.3 µM; cells, MOR-DOR heterodimerization, luminescence complementation; actives 45% (n = 830); shares compounds with MOR-DOR ag;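 further: 0% = vehicle-treated cells and 100% = reference agonist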
HTR5A ag counter = HTR5A agonism, opioid heterodimer counter-screen. shares compounds with MOR-DOR ag. actives 8% (n = 830). activation, % at 9.3 µM. AID 504905. HTR5A agonist counterscreen, cell luminescence; in the data active means activation above about 17%;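 further: 0% = vehicle-treated cells and 100% = reference agonist response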
An asterisk follows results filed as active; i = inactive; . = not tested or not shown. An excerpt weighted towards active compounds, which were near 1.1% of everything screened. Unless noted, no stated cut-off is given here; in the data, active means activation above about 18%; inactive means the rest.

SMILES | HTR5A ag ctr | MOR-DOR ag | MOR-DOR inv ag | HTR5A inv ctr | MOR-DOR ag conf | HTR5A ag counter
CCC(=O)OC1(c2cccc(C)c2)CC(C)N(C)CC1C (centres undefined) | -1 | 64* | -313 | 3 | 66* | 0
COC(=O)C1=C(c2cc3ccccc3s2)C[C@@H]2CC[C@H]1N2C(=O)NCc1ccco1 | -2 | -2 | 14 | 3 | . | .
COC(=O)C1=C(c2cc3ccccc3s2)C[C@@H]2CC[C@H]1N2C(=O)NCCS(C)=O (some centres undefined) | -1 | 0 | 2 | 0 | . | .
COc1ccc(C(CN(C)C)C2(O)CCCCC2)cc1 (centres undefined) | -3 | -2 | 12 | -18 | . | .
CCC(COC(=O)c1cc(OC)c(OC)c(OC)c1)(c1ccccc1)N(C)C (centres undefined) | -5 | 54* | -294 | 17 | 51* | 14
CN1CCc2nc(SCc3ccccc3Br)c(C#N)cc2C1 | -5 | -2 | 8 | -39 | . | .
COc1ccc(CNCCc2c[nH]c3ccccc23)c(OC)c1C | 7 | 21* | -95 | -25 | 48* | 15
O=C(Cc1c(Cl)cccc1Cl)N1CCN(Cc2ccccc2)CC1 | -3 | -1 | 8 | 10 | . | .
COC(=O)C1=C(c2ccc(OC)c(OC)c2)C[C@@H]2CC[C@H]1N2C(=O)NCc1ccc(F)cc1 | 2 | 1 | -9 | -19 | . | .
COC(=O)C1=C(N)Oc2c(c(=O)oc3ccccc23)C1c1cccnc1 (centres undefined) | -1 | 3 | -16 | 4 | . | .
CCC(C)N1C(=O)NC(=O)C2(Cc3c(ccc4ccccc34)N(C)C2)C1=O (centres undefined) | 13 | 20* | -126 | -30 | 215* | -1
Cc1ccc(Cn2cc(C=O)c(-c3ccc(C)cc3)n2)cc1 | 2 | 6 | -33 | -16 | . | .
CCC(=O)C(CCN1CCOCC1)(c1ccccc1)c1ccccc1 | 1 | 271* | i | 3 | 250* | -1
CC1CC(OC(=O)c2ccccc2)(c2ccccc2)C(C)CN1C (centres undefined) | -2 | -5 | 25 | 5 | . | .
CCC(=O)OC1(Cc2ccc(CC)cc2)CC(C)N(C)CC1C (centres undefined) | 1 | 20* | -106 | -44 | 2 | 1
CN(C)C(CNC(=O)Cc1ccc(Br)cc1)c1ccccc1 (centres undefined) | -1 | 141* | i | 2 | 214* | -5
COc1ccc2c(c1O)[C@]13CCN(C)[C@H](C2)[C@@H]1CCC(=O)C3 | 5 | 96* | i | -16 | 23* | -1
CCN1C[C@]2(CO)CC[C@H](OC)[C@@]34C5C[C@H]6[C@H](OC)C5[C@](O)(C[C@H]6OC)[C@@H](C(OC)C23)[C@@H]14 (some centres undefined) | 6 | 1 | -4 | -16 | . | .
Fc1ccc(CNCCc2c[nH]c3ccccc23)cc1 | 5 | -3 | 14 | -13 | . | .
O=[N+]([O-])[N-][n+]1cnn(Cc2ccccc2)c1 | 3 | -1 | 7 | 4 | . | .
COc1ccc(C(CNC(=O)CCc2ccsc2)N(C)C)cc1 (centres undefined) | 2 | 405* | i | 13 | 55* | -3
CCCN1CC[C@@H]2c3cc(O)ccc3CC[C@@H]21 | 6 | 1 | -5 | -20 | . | .
CN1CC[C@]23c4c5ccc(O)c4OC2[C@H](O)C=CC3[C@H]1C5 (some centres undefined) | 0 | . | . | -1 | . | 5
N#CC(CCN1CCOCC1)(c1ccccc1)c1ccccc1 | -1 | -4 | 21 | 2 | . | .
CN1CCC23c4c5ccc(O)c4O[C@@H]2[C@H](O)C=CC3C1C5 (some centres undefined) | -2 | . | . | 5 | . | .
CC1(C)CC(CCNCc2ccc3c(c2)OCO3)(Cc2ccccc2)CCO1 (centres undefined) | -1 | 31* | -163 | 3 | 28* | -4
CC1OC(OC2CC(O)C3(CO)C4C(O)CC5(C)C(C6=CC(=O)OC6)CCC5(O)C4CCC3(O)C2)C(O)C(O)C1O (centres undefined) | 26* | 80* | -404 | 0 | 5 | 3
COC1=CC2C3Cc4ccc(OC)c(O)c4C2(CCN3C)CC1=O (centres undefined) | 8 | -1 | 3 | -20 | . | .
